Results published in PubChem BioAssay (Tox21).
Inconclusive results are not listed. Active and inactive are the calls of the source. Unless noted, the call rests on the fitted dose curve; in most records, active means well fitted curve in the direction sought with a large enough effect in the repeat runs; inconclusive means weak or mixed curves; inactive means no such curve, though single readings can be large; an effect the other way counts as inactive or inconclusive.

Assays:
[1] = qHTS assay to identify small molecule HDAC inhibitors - cell viability counter screen (AID 1259365); further: series mostly up to about 92 µM; nearly all actives have a fitted effect of over 50% in size
Method in brief: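 After overnight seeding at 1,500 cells per well, wild-type HCT-116 cultures took up compounds in DMSO for 2hr at 37 C. Viable cell content came from luminescence with CellTiter-Glo.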

[2] = qHTS assay to identify small molecule agonists of the sonic hedgehog signaling (Shh) pathway - cell viability counter screen (AID 1259366); further: nearly all actives have a fitted effect of over 50% in size
Method in brief: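 Same-well cytotoxicity read. Gli1-Luc reporter 3T3 cells; compounds 24hr, 37C/5% CO2; CellTiter-Fluor fluorescence.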

[3] = qHTS assay to identify small molecule antagonists of the sonic hedgehog signaling (Shh) pathway - cell viability counter screen (AID 1259367); further: nearly all actives have a fitted effect of over 55% in size
Method in brief: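 Cells: 3T3 Gli1-Luc, 2,000/well, 4 hr pre-incubation. Compounds in DMSO, then conditioned medium. Incubation 24 hr, 37C, 5% CO2. CellTiter-Fluor at 23 hr, 1 hr, fluorescence.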

[4] = qHTS assay to identify small molecule agonists of the sonic hedgehog signaling (Shh) pathway (AID 1259368; calls by dose curve;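 further: NIH/3T3-derived 3T3Gli1-Luc cells carrying a stable Gli1-driven firefly luciferase reporter; series mostly up to about 92 µM; nearly all actives have a fitted effect of over 15% in size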)
Method in brief: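 3T3Gli1-Luc (NIH/3T3 clone, stable Gli1-Luc); 4 hr pre-incubation, then cpd in DMSO 24 hr, 37 C/5% CO2; luciferase reagent 30 min RT; luminescence.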

[5] = qHTS assay to identify small molecule antagonists of the sonic hedgehog signaling (Shh) pathway (AID 1259369; calls by dose curve; further: nearly all actives have a fitted effect of over 45% in size)
Method in brief: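 3T3Gli1-Luc, conditioned-medium-stimulated, 24hr cpd, 37C/5% CO2; Gli1-driven firefly Luc luminescence after 30min RT with luciferase reagent. Cells plated 4hr before cpd.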

[6] = molecular target: Estrogen receptor beta (Homo sapiens) (UniProt Q92731); assay: qHTS assay to identify small molecule agonists of the estrogen receptor beta (ER-beta) signaling pathway (AID 1259377; active means well fitted activation curve with a large enough effect in the signal ratio in the repeat runs, not every such curve was filed as active; the % refers to the signal ratio)
Method in brief: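 Read-out: beta-lactamase FRET fluorescence. Cell line: ER-beta-UAS-bla HEK293T in 2% charcoal-stripped FBS. Exposure: 16 hr at 37C. Substrate step: 2 h at room temperature.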

[7] = molecular target: Estrogen receptor beta (Homo sapiens) (UniProt Q92731); assay: qHTS assay to identify small molecule antagonists of the estrogen receptor beta (ER-beta) signaling pathway (AID 1259378; active means well fitted inhibition curve with a large enough effect in the signal ratio in the repeat runs, not every such curve was filed as active; the % refers to the signal ratio)
Method in brief: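 Antagonist mode: compounds added to beta-lactamase reporter HEK293T ER-beta-UAS cells stimulated with E2 (1nM final), 16 hr at 37C. LiveBLAzer B/G FRET substrate, 2 hours room temperature, fluorescence read-out.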

[8] = qHTS assay to identify small molecule agonists of the androgen receptor (AR) signaling pathway in the presence of an antagonist - cell viability counter screen (AID 1259379);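 further: MDA-kb2 human breast cancer cells carrying an MMTV luciferase reporter; series mostly up to about 92 µM; nearly all actives have a fitted effect of over 25% in size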
Method in brief: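 Cells: MDA-kb2 (MMTV-luc, AR and GR elements), 3,000/well, 5 hr settle. Added: nilutamide 3.0uM final, then compounds (15 conc.). Incubation: 16 hr, 37C, no CO2. Read-out: CellTiter-Fluor, 1 hr, fluorescence.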

[9] = qHTS assay to identify small molecule agonists of the estrogen receptor beta (ER-beta) signaling pathway - cell viability counter screen (AID 1259380); further: nearly all actives have a fitted effect of over 30% in size
Method in brief: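 HEK293T ER-beta-UAS-bla; 2% CS-FBS; 6 hr pre-plate, 16 hr cpd at 37C/5% CO2; LiveBLAzer read first, then CellTiter-Glo 30 min RT, luminescence.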

Measured: Potency

Chain of Estrogen receptor beta (Homo sapiens) (Q92731 whole entry, looked up): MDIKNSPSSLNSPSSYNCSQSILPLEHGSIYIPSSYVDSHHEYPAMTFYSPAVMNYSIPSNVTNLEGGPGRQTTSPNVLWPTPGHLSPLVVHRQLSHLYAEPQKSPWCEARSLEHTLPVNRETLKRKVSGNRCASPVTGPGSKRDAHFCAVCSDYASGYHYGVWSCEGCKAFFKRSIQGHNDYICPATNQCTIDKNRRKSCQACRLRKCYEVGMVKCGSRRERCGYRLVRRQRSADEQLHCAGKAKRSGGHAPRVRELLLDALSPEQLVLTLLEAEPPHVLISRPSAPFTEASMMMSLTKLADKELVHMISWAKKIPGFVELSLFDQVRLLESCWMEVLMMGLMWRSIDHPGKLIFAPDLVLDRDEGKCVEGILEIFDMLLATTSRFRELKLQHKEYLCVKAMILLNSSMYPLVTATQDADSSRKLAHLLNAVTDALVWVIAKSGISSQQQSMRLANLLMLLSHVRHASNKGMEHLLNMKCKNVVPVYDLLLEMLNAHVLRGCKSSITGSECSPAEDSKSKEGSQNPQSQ

CCOc1ccc(NC(=O)OC(C)C)cc1OCC
not listed: [9]
inactive: all other assays above

CC(C)CCO
inactive: all assays above

CCN(Cc1cccc(S(=O)(=O)O)c1)c1ccccc1
inactive: all assays above

CC(C)CCCC(C)CC=O (stereo unspecified)
inactive: all assays above

FC(F)(F)/C(=N\OCC1OCCO1)c1ccc(Cl)cc1
inactive: all assays above

SCCSCCS
inactive: all assays above

CC(C)C(=O)c1ccccc1
inactive: all assays above

CCCCCCCCCOCC1CO1 (stereo unspecified)
inactive: all assays above

C=CCOC(=O)c1ccc(C(=O)OCC=C)c(C(=O)OCC=C)c1
inactive: all assays above

C1=CCC(c2ccccc2)CC1 (stereo unspecified)
inactive: all assays above

CN=C(NC#N)NCCSCc1csc(N=C(N)N)n1
inactive: all assays above

Cc1ccccc1N1CCN(CCc2nnc3n2CCCC3)CC1
inactive: all assays above

COC(=O)CCC(=O)O
inactive: all assays above

CCCC(C)CC (stereo unspecified)
inactive: all assays above

CC(C)COC(=O)/C=C/c1ccccc1
inactive: all assays above

C=CCOc1c(Br)cc(Br)cc1Br
inactive: all assays above

N#CCCOCCOCCC#N
inactive: all assays above

O=C(COCCOCCOCC(=O)Nc1c(I)cc(I)c(C(=O)O)c1I)Nc1c(I)cc(I)c(C(=O)O)c1I
inactive: all assays above

O=[Si]=O
inactive: all assays above

Nc1cc(S(=O)(=O)O)ccc1S(=O)(=O)O
inactive: all assays above

C=CCOCC(CO)(COCC=C)COCC=C
inactive: all assays above

CCCCC/C=C/CC(=O)OC
inactive: all assays above

CCCCCCCCCCCCC1CO1 (stereo unspecified)
inactive: all assays above

CC(C)COC(=O)CC(C(=O)OCC(C)C)S(=O)(=O)O (stereo unspecified)
inactive: all assays above

O=C1CC[C@H](C(=O)N2CCCCC2)N1
not listed: [9]
inactive: all other assays above

CCOC(=O)OCC/C(SC(=O)OCC)=C(\C)N(C=O)Cc1cnc(C)nc1N
inactive: all assays above

Nc1ccc(S(=O)(=O)NC(=O)c2ccccc2)cc1
inactive: all assays above
